Conditions in all cases: mRNA level, 48 h; actives raise or lower the signal
Read-out in test [1]: Lipoprotein lipase (LPL), LPL (gene 4023)
Nature of the test: LTEA_HepaRG_LPL: Life Technologies and Expression Analysis (LTEA) Assay for Lipoprotein lipase (LPL) using HepaRG (AID 2283515). Put shortly:
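Differentiated HepaRG cells, plated 48 h, then exposed 48 h in serum-free induction medium to 8 concentrations (top 100 uM, half-log steps) in 0.5% DMSO, duplicate. LPL mRNA measured by qRT-PCR, normalized to ACTB, GAPDH and POLR2A.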

Read-out in test [2]: MicroRNA 122 (MIR122), gene 406906
Nature of the test: LTEA_HepaRG_MIR122: Life Technologies and Expression Analysis (LTEA) Assay for MicroRNA 122 (MIR122) using HepaRG (AID 2283516). Further: the transcript read is the microRNA miR-122. The method in brief:
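Differentiated human HepaRG cells in serum-free induction medium exposed 48 h to 8 half-log concentrations from 100 uM in 0.5% DMSO, duplicate. MIR122 quantified by Fluidigm TaqMan qRT-PCR, normalised to ACTB, GAPDH, POLR2A; fold change fitted bidirectionally versus DMSO.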

Read-out in test [3]: matrix metalloproteinase-10 (MMP10), MMP10 (gene 4319)
Description: LTEA_HepaRG_MMP10: Life Technologies and Expression Analysis (LTEA) Assay for matrix metalloproteinase-10 (MMP10) using HepaRG (AID 2283517). Put shortly:
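Differentiated HepaRG cells in serum-free induction medium exposed 48 h in duplicate to 8-point half-log series up to 100 uM in 0.5% DMSO. mRNA quantified by qRT-PCR, normalised to ACTB, GAPDH, POLR2A; bidirectional fit versus DMSO.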

Read-out in another test: MYC, MYC (gene 4609)
Nature of the test: LTEA_HepaRG_MYC: Life Technologies and Expression Analysis (LTEA) Assay for MYC using HepaRG (AID 2283518). Put shortly:
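Differentiated human HepaRG cells, plated 48 h then switched to serum-free induction medium, were exposed in duplicate for 48 h to 8-point half-log series up to 100 uM in 0.5% DMSO. MYC mRNA measured by qRT-PCR, normalized to ACTB/GAPDH/POLR2A.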

Read-out in test [4]: matrix metalloproteinase-3 (MMP3), MMP3 (gene 4314)
Nature of the test: LTEA_HepaRG_MMP3: Life Technologies and Expression Analysis (LTEA) Assay for matrix metalloproteinase-3 (MMP3) using HepaRG (AID 2283519). The method in brief: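 HepaRG cells (~100,000/well) in serum-free induction medium were dosed in duplicate for 48 h with an 8-point half-log series from 100 uM, 0.5% DMSO. MMP3 mRNA was quantified by Fluidigm TaqMan qRT-PCR, normalized to three housekeeping genes.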

Read-out in test [5]: Paternally Expressed 10 (PEG10), PEG10 (gene 23089)
Nature of the test: LTEA_HepaRG_PEG10: Life Technologies and Expression Analysis (LTEA) Assay for Paternally Expressed 10 (PEG10) using HepaRG (AID 2283520). Put shortly: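 Differentiated HepaRG cells exposed 48 h in serum-free induction medium to eight half-log concentrations topping at 100 uM, 0.5% DMSO, in duplicate. PEG10 mRNA quantified by TaqMan qRT-PCR, normalized to ACTB, GAPDH and POLR2A; bidirectional fit versus DMSO.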

Read-out in test [6]: Protein phosphatase 2A (PPP2R4), PTPA (gene 5524)
Nature of the test: LTEA_HepaRG_PPP2R4: Life Technologies and Expression Analysis (LTEA) Assay for Protein phosphatase 2A (PPP2R4) using HepaRG (AID 2283522). Put shortly:
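Differentiated human HepaRG cells in serum-free induction medium were exposed 48 h to 8 concentrations (top 100 µM, half-log steps, duplicate) in 0.5% DMSO. PPP2R4 mRNA was measured by TaqMan qRT-PCR, normalised to ACTB, GAPDH and POLR2A, and fitted bidirectionally versus DMSO.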

Read-out in test [7]: Phosphatase and tensin (PTEN), PTEN (gene 5728)
Nature of the test: LTEA_HepaRG_PTEN: Life Technologies and Expression Analysis (LTEA) Assay for Phosphatase and tensin (PTEN) using HepaRG (AID 2283523). The method in brief: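 HepaRG cells, 48 h after plating, exposed in duplicate for 48 h in serum-free induction medium to 8 half-log concentrations up to 100 uM (0.5% DMSO). PTEN mRNA by qRT-PCR, normalized to ACTB, GAPDH, POLR2A; bidirectional fit versus DMSO.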

Read-out in test [8]: solute carrier (SLC22A1), SLC22A1 (gene 6580)
Description: LTEA_HepaRG_SLC22A1: Life Technologies and Expression Analysis (LTEA) Assay for solute carrier (SLC22A1) using HepaRG (AID 2283524). Put shortly: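 Differentiated human HepaRG cells in serum-free induction medium, exposed 48 h in duplicate to 8-point half-log series from 100 µM top in 0.5% DMSO. SLC22A1 mRNA by TaqMan qRT-PCR normalized to ACTB, GAPDH, POLR2A; bidirectional fit versus DMSO.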

Read-out in test [9]: Pyruvate Dehydrogenase Kinase 4 (PDK4), PDK4 (gene 5166)
Description: LTEA_HepaRG_PDK4: Life Technologies and Expression Analysis (LTEA) Assay for Pyruvate Dehydrogenase Kinase 4 (PDK4) using HepaRG (AID 2283525). Put shortly:
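HepaRG cells plated 48 h, then switched to serum-free induction medium and exposed in duplicate for 48 h to 8 half-log concentrations from 100 uM in 0.5% DMSO. PDK4 mRNA measured by qRT-PCR, normalized to ACTB, GAPDH and POLR2A; bidirectional fit versus DMSO.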

Read-out in test [10]: NAD(P)H dehydrogenase [quinone] 1 (NQO1), NQO1 (gene 1728)
Nature of the test: LTEA_HepaRG_NQO1: Life Technologies and Expression Analysis (LTEA) Assay for NAD(P)H dehydrogenase [quinone] 1 (NQO1) using HepaRG (AID 2283526). The method in brief: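 Differentiated human HepaRG cells in serum-free induction medium, dosed in duplicate for 48 h at 8 half-log concentrations up to 100 uM in 0.5% DMSO. NQO1 mRNA by qRT-PCR normalized to ACTB, GAPDH, POLR2A; bidirectional fit versus DMSO baseline.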

Read-out in test [11]: Nuclear factor erythroid 2-related factor 2 (Homo sapiens) (UniProt Q16236)
Nature of the test: LTEA_HepaRG_NFE2L2: Life Technologies and Expression Analysis (LTEA) Assay for Nuclear factor erythroid 2-related factor 2 (NFE2L2) Transcription Factor using HepaRG (AID 2283527).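 On outcome: TaqMan qRT-PCR transcript level normalised to ACTB GAPDH and POLR2A housekeeping genes.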 Put shortly:
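Differentiated human HepaRG cells, serum-free induction medium, exposed 48 h in duplicate to eight half-log concentrations up to 100 uM in 0.5% DMSO. NFE2L2 mRNA by Fluidigm TaqMan qRT-PCR, normalised to ACTB, GAPDH, POLR2A; bidirectional change versus DMSO.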

Read-out in test [12]: succinate dehydrogenase complex iron sulfur subunit B (SDHB), SDHB (gene 6390)
Nature of the test: LTEA_HepaRG_SDHB: Life Technologies and Expression Analysis (LTEA) Assay for succinate dehydrogenase complex iron sulfur subunit B (SDHB) using HepaRG (AID 2283528). Put shortly: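 HepaRG cells (~100,000/well, plated 48 h) exposed in duplicate for 48 h in serum-free induction medium to 8-point half-log series from 100 uM in 0.5% DMSO; mRNA by qRT-PCR normalised to ACTB, GAPDH, POLR2A; bidirectional fit versus DMSO.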

Read-out in test [13]: Signal transducer and activator of transcription 3 (Homo sapiens) (UniProt P40763)
Nature of the test: LTEA_HepaRG_STAT3: Life Technologies and Expression Analysis (LTEA) Assay for Signal transducer and activator of transcription (STAT3) using HepaRG (AID 2283529). Put shortly:
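Differentiated HepaRG cells, serum-free induction medium, dosed 48 h in duplicate, 8 half-log concentrations from 100 uM in 0.5% DMSO. STAT3 mRNA by qRT-PCR, normalised to ACTB, GAPDH, POLR2A; bidirectional fit versus DMSO.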

Read-out in test [14]: solute carrier (SLCO1B1), SLCO1B1 (gene 10599)
Description: LTEA_HepaRG_SLCO1B1: Life Technologies and Expression Analysis (LTEA) Assay for solute carrier (SLCO1B1) using HepaRG (AID 2283530). The method in brief:
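Differentiated human HepaRG cells, plated 48 h, switched to serum-free induction medium and exposed in duplicate for 48 h to 8 half-log concentrations (top 100 uM) in 0.5% DMSO. SLCO1B1 mRNA by TaqMan qRT-PCR, normalized to ACTB/GAPDH/POLR2A.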

Read-out in test [15]: sulfotransferase 2A1 (SULT2A1), SULT2A1 (gene 6822)
Nature of the test: LTEA_HepaRG_SULT2A1: Life Technologies and Expression Analysis (LTEA) Assay for sulfotransferase 2A1 (SULT2A1) using HepaRG (AID 2283531). The method in brief:
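Differentiated human HepaRG cells in serum-free induction medium were exposed for 48 h to eight half-log concentrations (top 100 uM, 0.5% DMSO). SULT2A1 mRNA was measured by qRT-PCR, normalized to ACTB, GAPDH and POLR2A, and fitted bidirectionally against DMSO.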

Read-out in test [16]: Transforming Growth Factor (TGFA), TGFA (gene 7039)
Description: LTEA_HepaRG_TGFA: Life Technologies and Expression Analysis (LTEA) Assay for Transforming Growth Factor (TGFA) using HepaRG (AID 2283532). Put shortly: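 Differentiated HepaRG cells exposed 48 hours in serum-free induction medium, 0.5% DMSO vehicle, 8-point half-log series from 100 uM, in duplicate. TGFA mRNA by TaqMan qRT-PCR, normalised to ACTB, GAPDH, POLR2A; bidirectional fit versus DMSO.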

Read-out in test [17]: Transforming Growth Factor (TGFB1), TGFB1 (gene 7040)
Description: LTEA_HepaRG_TGFB1: Life Technologies and Expression Analysis (LTEA) Assay for Transforming Growth Factor (TGFB1) Transporter using HepaRG (AID 2283533). The method in brief: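 Differentiated human HepaRG cells in serum-free induction medium were exposed in duplicate for 48 h to eight concentrations (top 100 uM, half-log steps, 0.5% DMSO). TGFB1 mRNA was quantified by qRT-PCR, normalized to ACTB, GAPDH, POLR2A, and fitted bidirectionally against DMSO.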

Read-out in a further test: TIMP1, TIMP1 (gene 7076)
Description: LTEA_HepaRG_TIMP1: Life Technologies and Expression Analysis (LTEA) Assay for TIMP1 using HepaRG (AID 2283534).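 On outcome: TaqMan qRT-PCR signal normalized to ACTB GAPDH and POLR2A housekeeping genes.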 The method in brief: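 Differentiated human HepaRG cells in serum-free induction medium were exposed 48 h to chemicals (8 half-log concentrations, top 100 uM, 0.5% DMSO). TIMP1 mRNA was quantified by TaqMan qRT-PCR, normalized to ACTB/GAPDH/POLR2A; bidirectional fit versus DMSO.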

Read-out in test [18]: Nuclear factor NF-kappa-B p105 subunit (Homo sapiens) (UniProt P19838)
Nature of the test: LTEA_HepaRG_NFKB1: Life Technologies and Expression Analysis (LTEA) Assay for Nuclear Factor Kappa B Subunit 1 (NFKB1) using HepaRG (AID 2283521).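 Further: TaqMan qRT-PCR transcript normalised to ACTB GAPDH and POLR2A housekeeping genes.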 Put shortly: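 Differentiated human HepaRG cells in serum-free induction medium with 0.5% DMSO were exposed for 48 h to eight half-log concentrations, top 100 uM, in duplicate. NFKB1 mRNA measured by Fluidigm TaqMan qRT-PCR, normalised to ACTB, GAPDH and POLR2A; bidirectional fit versus DMSO.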

The source made the active and inactive calls. How the source made its calls: active means hit-call score of the fitted dose curve at least 0.9, where 1 is the maximum; inactive means score below 0.9.

Sequence of Signal transducer and activator of transcription 3 (Homo sapiens) (P40763 whole entry, looked up): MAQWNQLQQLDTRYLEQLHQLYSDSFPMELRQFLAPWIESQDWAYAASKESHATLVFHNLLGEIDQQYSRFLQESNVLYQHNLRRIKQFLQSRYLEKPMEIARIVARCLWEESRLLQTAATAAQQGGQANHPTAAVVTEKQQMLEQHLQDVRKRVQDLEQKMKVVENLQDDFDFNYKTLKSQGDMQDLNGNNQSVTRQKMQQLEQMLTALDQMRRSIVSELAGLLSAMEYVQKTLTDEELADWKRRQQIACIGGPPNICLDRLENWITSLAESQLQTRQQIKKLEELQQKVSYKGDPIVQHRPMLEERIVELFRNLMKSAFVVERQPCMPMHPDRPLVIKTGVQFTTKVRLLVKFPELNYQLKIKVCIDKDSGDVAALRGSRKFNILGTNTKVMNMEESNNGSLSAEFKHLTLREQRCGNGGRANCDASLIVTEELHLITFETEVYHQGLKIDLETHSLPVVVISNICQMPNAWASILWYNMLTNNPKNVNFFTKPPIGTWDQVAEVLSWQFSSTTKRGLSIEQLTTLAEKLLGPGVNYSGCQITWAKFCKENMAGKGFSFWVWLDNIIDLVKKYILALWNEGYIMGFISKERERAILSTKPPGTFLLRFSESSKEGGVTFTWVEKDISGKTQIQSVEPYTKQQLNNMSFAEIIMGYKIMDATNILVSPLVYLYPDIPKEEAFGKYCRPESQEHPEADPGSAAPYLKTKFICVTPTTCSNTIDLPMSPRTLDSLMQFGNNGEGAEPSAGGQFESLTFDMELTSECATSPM
Sequence of Nuclear factor erythroid 2-related factor 2 (Homo sapiens) (Q16236 whole entry, looked up): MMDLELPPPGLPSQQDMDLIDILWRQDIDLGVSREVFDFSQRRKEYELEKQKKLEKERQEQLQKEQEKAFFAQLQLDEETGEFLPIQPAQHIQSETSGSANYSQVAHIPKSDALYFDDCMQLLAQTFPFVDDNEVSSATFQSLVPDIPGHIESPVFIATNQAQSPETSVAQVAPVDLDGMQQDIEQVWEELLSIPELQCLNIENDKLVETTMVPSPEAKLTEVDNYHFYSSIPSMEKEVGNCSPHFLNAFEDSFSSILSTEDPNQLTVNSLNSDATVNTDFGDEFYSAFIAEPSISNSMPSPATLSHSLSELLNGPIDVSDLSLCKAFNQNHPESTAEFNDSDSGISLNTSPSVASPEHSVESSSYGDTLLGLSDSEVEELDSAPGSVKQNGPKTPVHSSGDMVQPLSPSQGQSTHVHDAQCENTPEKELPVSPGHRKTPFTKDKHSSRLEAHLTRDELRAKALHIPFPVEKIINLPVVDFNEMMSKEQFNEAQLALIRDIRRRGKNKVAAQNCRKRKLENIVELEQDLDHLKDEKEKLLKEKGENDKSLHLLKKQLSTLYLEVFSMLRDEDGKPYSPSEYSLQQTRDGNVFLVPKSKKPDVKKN
Sequence of Nuclear factor NF-kappa-B p105 subunit (Homo sapiens) (P19838 whole entry, looked up): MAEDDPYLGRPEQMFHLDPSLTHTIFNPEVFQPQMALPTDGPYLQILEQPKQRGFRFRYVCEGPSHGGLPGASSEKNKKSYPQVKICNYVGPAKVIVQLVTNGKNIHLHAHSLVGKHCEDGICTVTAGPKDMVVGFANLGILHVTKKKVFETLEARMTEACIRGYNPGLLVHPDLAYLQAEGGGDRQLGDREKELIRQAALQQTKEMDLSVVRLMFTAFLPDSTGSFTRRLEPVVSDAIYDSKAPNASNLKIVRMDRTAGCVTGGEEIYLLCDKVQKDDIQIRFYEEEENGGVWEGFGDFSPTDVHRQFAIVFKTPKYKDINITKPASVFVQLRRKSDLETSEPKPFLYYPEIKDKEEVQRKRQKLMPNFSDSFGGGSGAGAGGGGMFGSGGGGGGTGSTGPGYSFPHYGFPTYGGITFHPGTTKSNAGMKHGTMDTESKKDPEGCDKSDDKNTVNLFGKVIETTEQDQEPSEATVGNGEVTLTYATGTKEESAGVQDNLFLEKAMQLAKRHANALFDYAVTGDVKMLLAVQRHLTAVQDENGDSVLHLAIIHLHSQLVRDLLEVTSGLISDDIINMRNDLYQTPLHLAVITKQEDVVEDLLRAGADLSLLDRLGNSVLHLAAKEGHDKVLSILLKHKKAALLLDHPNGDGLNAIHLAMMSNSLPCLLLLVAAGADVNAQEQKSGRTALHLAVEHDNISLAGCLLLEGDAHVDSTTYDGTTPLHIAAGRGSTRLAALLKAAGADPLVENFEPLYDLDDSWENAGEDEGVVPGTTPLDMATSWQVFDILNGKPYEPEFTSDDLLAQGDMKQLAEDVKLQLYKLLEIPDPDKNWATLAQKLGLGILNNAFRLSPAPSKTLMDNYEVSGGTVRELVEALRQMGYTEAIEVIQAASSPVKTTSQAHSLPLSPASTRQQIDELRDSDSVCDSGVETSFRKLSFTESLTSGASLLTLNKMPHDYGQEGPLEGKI

In the case of `COC(=O)N(OC)c1ccccc1COc1ccn(-c2ccc(Cl)cc2)n1`, the outcome is “inactive” in test [1]; “inactive” with MYC, MYC (gene 4609); “inactive” in test [6]; “inactive” in [12]; “inactive” in test [13]. In addition, the AC50 in test [2] is 76.1 µM (active); in [3], 78.1 µM (active); in test [4], 26.5 µM (active); in test [5] it was 17 µM (active); in [7] it was 78.5 µM (active); in [8], 58.7 µM (active). The AC50 was 11.3 µM (active) in test [9]; 84.8 µM (active) in [10]; 18.3 µM (active) in test [11]; 75.9 µM (active) in test [14]; 78.7 µM (active) in test [15]; 78.5 µM (active) in test [16]. For the same compound, the AC50 in [17] is 50 µM (active); with TIMP1, TIMP1 (gene 7076), 68.4 µM (active).

In the case of `CCOC(=O)C(Cl)Cc1cc(-n2nc(C)n(C(F)F)c2=O)c(F)cc1Cl` (stereo not drawn), the outcome in test [1] is “inactive”; in test [2] it was “inactive”; in [3] it was “inactive”; with MYC, MYC (gene 4609), “inactive”; in test [4], “inactive”; in [5] it was “inactive”. For the same compound, the outcome in [18], in test [6], in [7], in [8], in test [9] and in [10] was inactive. The compound was called inactive in test [11], in test [12], in test [13], in [14], in test [15] and in test [16]. For the same compound, the outcome was “inactive” in test [17] and “inactive” with TIMP1, TIMP1 (gene 7076).

Consider `COP(=S)(OC)Oc1nc(Cl)c(Cl)cc1Cl`, for which the outcome in test [1] was “inactive”; in test [2], “inactive”; in [3], “inactive”; with MYC, MYC (gene 4609) it was “inactive”; in [4], “inactive”; in [6], “inactive”. For the same compound, the compound was called inactive in test [7], in test [8], in test [9], in test [10], in [11] and in test [12]. Moreover, the outcome in test [13] is “inactive”; in [14], “inactive”; in test [15] it was “inactive”; in test [16], “inactive”; in [17], “inactive”; with TIMP1, TIMP1 (gene 7076) it was “inactive”. In addition, the concentration at half-maximal activity (AC50) in [5] is 69 µM (active).

These data come from PubChem BioAssay (EPA / NIEHS).
